C diff HTS: C. difficile growth inhibitors, primary screen, HTS. Clostridium difficile clinical isolate growth, OD600, 24 h; active compounds read low. AID 1259249, 2017. growth activity, negative = inhibition, % at 16 µg/mL (by protocol). actives 0.25% (n = 86,000);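 active means mean growth activity at or below -80% and every replicate also at or below -80%; inconclusive means mean at or below -80% but some replicate above -80%; inactive means mean growth activity above -80%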;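 further: 0% = DMSO wells and -100% = levofloxacin 16 µg/mL wells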
T cruzi growth-1: T. cruzi intracellular proliferation inhibitors, primary screen, cell-based, beta-gal Tulahuen parasites, NIH3T3 host, luminescence. AID 624255, 2012. T. cruzi beta-gal in NIH3T3, GalScreen luminescence, 90 h. inhibition, % at 8.34 µM. actives 5.9% (n = 77,000);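 active means mean inhibition above about 93%, with at least 55% of replicates each passing it, limit read from the data, passing the limit was not always enough; inconclusive means only one of those two conditions holds; inactive means neither condition holds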
T cruzi growth-2: T. cruzi intracellular proliferation inhibitors, confirmation, cell-based, NIH3T3 host, beta-gal parasite, luminescence, cherry-pick | actives 72% (n = 5,600) | inhibition, % at 8.35 µM | AID 651739, 2012 | T. cruzi beta-gal in NIH3T3, GalScreen luminescence, 90 h | shares compounds with T cruzi growth-1;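 active means mean replicate inhibition above about 95% and at least 55% of replicates individually reaching it, limit read from the data; inconclusive means only one of the two criteria is met; inactive means neither criterion is met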
T cruzi growth-3: inhibitors of intracellular T. cruzi replication, confirmation, NIH3T3 host cells, beta-gal parasites, cherry-pick, set 2; shares compounds with T cruzi growth-1; T. cruzi beta-gal in NIH3T3, GalScreen luminescence, 90 h; inhibition, % at 2.09 µM; actives 21% (n = 5,600); AID 651740, 2012;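 active means mean inhibition above about 95%, with at least 55% of replicates also reaching it, limit read from the data; inconclusive means meets just one of the two conditions; inactive means meets neither condition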;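 further: plate controls were neutral control median for no effect and positive control median for full effect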
3T3 cytotox: cytotoxicity in mouse NIH/3T3 fibroblasts, confirmation, cytotoxicity control for T. cruzi proliferation inhibitor project, cell-based, cherry-pick, single point; shares compounds with T cruzi growth-1; NIH/3T3 viability, CellTiter-Glo ATP luminescence, 90 h; cytotoxicity (signal decrease), % at 8.35 µM; actives 14% (n = 5,600);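 active means mean signal decrease across replicates above about 35% based on untreated-well scatter, with enough replicates individually passing, limit read from the data; inconclusive means no rule stated though some were filed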;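 further: 0% = median of neutral control wells and 100% = median of positive control wells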
3T3 cytotox 2: NIH/3T3 fibroblast cytotoxicity, confirmation, cytotoxicity control, cell-based, cherry-pick, single point, set 2. shares compounds with T cruzi growth-1. NIH/3T3 viability, CellTiter-Glo ATP luminescence, 90 h. inhibition, % at 24.9 µM. actives 56% (n = 5,600);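 active means mean loss of cell viability signal at or above a set limit, and enough replicates individually reaching it; inconclusive means meets only the mean limit or only the replicate share; inactive means meets neither condition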;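 further: 0% = median of neutral control wells and 100% = median of positive control wells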
The depositor's hits bear a star; ? = inconclusive; · = not tested or not shown. Shown is part of a subset that was picked to be rich in hits.

SMILES	C diff HTS	T cruzi growth-1	T cruzi growth-2	T cruzi growth-3	3T3 cytotox	3T3 cytotox 2
CCCNC(=O)C[C@@H]1CC[C@H]2[C@@H](COC[C@H](O)CN2CC2CCCCC2)O1	3	·	·	·	·	·
C[C@H]1CN([C@@H](C)CO)C(=O)c2cc(N(C)C)ccc2O[C@@H]1CN(C)Cc1ccc(C(=O)Nc2ccccc2N)cc1	-4	41	·	·	·	·
CC(C)NC(=O)Nc1ccc2c(c1)C(=O)N([C@@H](C)CO)C[C@H](C)[C@@H](CN(C)Cc1ccncc1)O2	8	·	·	·	·	·
C[C@H](CO)N1C[C@H](C)[C@@H](CN(C)C(=O)NC2CCCCC2)Oc2cc(C#Cc3ccc(F)cc3)ccc2S1(=O)=O	9	87	·	·	·	·
COc1ccccc1-c1ccc([C@@H]2[C@@H](CO)N(C(=O)C3CC3)[C@H]2C#N)cc1	9	105*	73	8	-21	7
C[C@H]1CN([C@@H](C)CO)S(=O)(=O)c2ccc(C#Cc3ccccn3)cc2O[C@@H]1CN(C)Cc1ccc(F)cc1	-4	130*	96*	79	42*	85*
O=C(Nc1cccc(F)c1)N1CCCCN2[C@H](CO)[C@H](c3ccc(C#CC4CC4)cc3)[C@H]2C1	67	102*	98*	100*	122*	104*
C[C@H](CO)N1C[C@H](C)[C@@H](CN(C)S(=O)(=O)c2ccc(F)cc2)OCCCC[C@H](C)Oc2ccc(NC(=O)Cc3ccccc3)cc2C1=O	3	-9	·	·	·	·
CC(=O)N[C@H]1CC[C@@H](CCNC(=O)Nc2ccc(C(F)(F)F)cc2)O[C@@H]1CO	-77	16	·	·	·	·
CCCNC(=O)N1[C@H](CO)[C@@H]2c3ccccc3N(C(=O)c3ccncc3)C[C@@H]21	-1	5	·	·	·	·
C[C@H](CO)N1C[C@H](C)[C@H](CN(C)Cc2ccccc2)Oc2cc(C3=CCCC3)ccc2S1(=O)=O	7	108*	108*	51	7	105*
C[C@H]1CN([C@@H](C)CO)S(=O)(=O)c2ccc(C#Cc3ccc(F)cc3)cc2O[C@H]1CN(C)C(=O)NC1CCCC1	-14	99*	99*	113*	2	104*
CCCN(C)C[C@H]1Oc2cc(-c3ccc(C)cc3)ccc2S(=O)(=O)N([C@@H](C)CO)C[C@H]1C	5	50	·	·	·	·
C[C@@H]1CCCCO[C@@H](CN(C)Cc2ccc(Cl)c(Cl)c2)[C@H](C)CN([C@H](C)CO)C(=O)c2cc(NC(=O)CCC(F)(F)F)ccc2O1	-12	?	92	104*	-3	103*
CO[C@H]1CN(C)C(=O)c2cc(NC(=O)Nc3ccc(F)cc3)ccc2OC[C@@H](C)NC[C@H]1C	-8	-26	·	·	·	·
C[C@H]1CN([C@@H](C)CO)C(=O)c2cc(NC(=O)Cc3cn(C)c4ccccc34)ccc2O[C@@H]1CN(C)Cc1ccc(C(F)(F)F)cc1	6	93	·	·	·	·
C[C@H]1CCCCO[C@H](CN(C)C(=O)Nc2ccc3c(c2)OCO3)[C@@H](C)CN([C@@H](C)CO)C(=O)c2cc(NS(=O)(=O)c3ccc(Cl)cc3)ccc2O1	-7	49	·	·	·	·
COc1cccc(S(=O)(=O)N(C)C[C@H]2Oc3ncc(C#CCC(C)C)cc3C(=O)N([C@@H](C)CO)C[C@@H]2C)c1	-11	?	111*	55	4	73*
CC(=O)NC[C@@H]1[C@@H](c2ccc(C3=CCCCC3)cc2)[C@H](CO)N1C(=O)NC(C)C	-9	7	·	·	·	·
C[C@@H]1CN([C@@H](C)CO)S(=O)(=O)c2ccc(C3=CCCC3)cc2O[C@H]1CN(C)C(=O)Cc1ccncc1	-1	98*	80	15	-7	23
CCN1[C@H](C(=O)NC2CCC2)[C@@H](CO)[C@@H]2Cn3c(ccc(-c4ccc(F)cc4)c3=O)[C@@H]21	-3	·	·	·	·	·
O=C(O)C[C@@H]1C[C@@H]2c3cc(NS(=O)(=O)c4ccccc4)ccc3O[C@@H]2[C@@H](CO)O1	-3	·	·	·	·	·
C[C@@H]1CN([C@@H](C)CO)C(=O)c2cc(N(C)C)ccc2O[C@@H](C)CCCCO[C@@H]1CN(C)C(=O)Nc1ccc(C(F)(F)F)cc1	2	42	·	·	·	·
O=C(C[C@@H]1C[C@H]2c3cc(NC(=O)c4ccc5c(c4)OCO5)ccc3O[C@H]2[C@H](CO)O1)NCc1ccc(Cl)cc1	5	74	·	·	·	·
CC(=O)NC[C@@H]1[C@H](c2ccc(-c3ccccc3)cc2)[C@H](CO)N1C(=O)C1CC1	0	70	·	·	·	·
SMILES	C diff HTS	T cruzi growth-1	T cruzi growth-2	T cruzi growth-3	3T3 cytotox	3T3 cytotox 2
CC(C)NC(=O)Nc1ccc2c(c1)C(=O)N([C@@H](C)CO)C[C@@H](C)[C@@H](CN(C)CC1CCCCC1)O2	-1	-16	·	·	·	·
O=S(=O)(c1ccccc1)N1CCCCN2[C@H](CO)[C@H](c3ccc(C#Cc4ccccc4)cc3)[C@H]2C1	30	73	·	·	·	·
COc1ccc(S(=O)(=O)Nc2ccc3c(c2)C(=O)N([C@H](C)CO)C[C@H](C)[C@H](CN(C)S(=O)(=O)c2ccc(Cl)cc2)OCCCC[C@@H](C)O3)cc1	14	94	·	·	·	·
CCC(=O)NC[C@H]1[C@H](c2ccc(C3=CCCC3)cc2)[C@@H](CO)N1C(C)=O	5	76	·	·	·	·
C[C@@H]1CN([C@H](C)CO)C(=O)c2cc(-c3cccc(C(=O)N(C)C)c3)cnc2O[C@H]1CN(C)C	-6	-12	·	·	·	·
O=C(Nc1ccc(Cl)cc1)N1C[C@H]2[C@@H](c3ccccc31)[C@@H](CO)N2CC1CCCCC1	5	109*	106*	91	7	104*
OC[C@@H]1[C@@H](c2ccc(C#Cc3ccccc3F)cc2)[C@@H]2CN(Cc3cncnc3)CCCCN12	-9	83	·	·	·	·
C[C@@H]1CCCCO[C@@H](CN(C)S(=O)(=O)c2ccc(Cl)cc2)[C@H](C)CN([C@H](C)CO)C(=O)c2cc(NC(=O)Nc3ccc(C(F)(F)F)cc3)ccc2O1	14	70	·	·	·	·
C[C@@H](NC(=O)[C@@H]1[C@@H](CO)[C@@H]2Cn3c(ccc(C4=CCCC4)c3=O)[C@H]1N2C(=O)C1CC1)c1ccccc1	-3	·	·	·	·	·
Cc1ccc(-c2cnc3c(c2)C(=O)N([C@@H](C)CO)C[C@@H](C)[C@H](CN(C)CC2CCCCC2)O3)cc1	1	110*	95*	40	9	104*
Cc1cccc(S(=O)(=O)N2CCCCN3[C@H](CO)[C@@H](c4ccc(C#C[C@@H](C)O)cc4)[C@@H]3C2)c1	-2	66	·	·	·	·
COc1ccccc1NC(=O)N[C@H]1CC[C@@H](CCn2cc(-c3ccccc3OC)nn2)O[C@H]1CO	5	113*	69	41	-13	9
C[C@H]1CCCCO[C@@H](CN(C)Cc2ccc(C(F)(F)F)cc2)[C@@H](C)CN([C@@H](C)CO)C(=O)c2cc(NC(=O)Nc3ccc(F)cc3)ccc2O1	·	94	·	·	·	·
COc1ccc(CN(C)C[C@H]2OCCCC[C@@H](C)Oc3ccc(NS(=O)(=O)c4ccc(Cl)cc4)cc3C(=O)N([C@@H](C)CO)C[C@H]2C)cc1	6	?	82	68	38*	106*
